# In the library only some 3.7% were active in any assay of this set; here they are far more common.
# PI5P4Ka inh: inhibitors of human PI5P4K alpha. AID 652105. max response, %. 330,000 compounds, 1.2% hits. PI5P4Kalpha enzyme, ADP-Glo luminescence, 60 min; hits give low values. P48426; active = max response of -50% or lower; inconclusive = between -30% and -50%; inactive = -30% or higher; also: value at the top dose of about 77 µM
# Target sequence (P48426 whole entry, looked up): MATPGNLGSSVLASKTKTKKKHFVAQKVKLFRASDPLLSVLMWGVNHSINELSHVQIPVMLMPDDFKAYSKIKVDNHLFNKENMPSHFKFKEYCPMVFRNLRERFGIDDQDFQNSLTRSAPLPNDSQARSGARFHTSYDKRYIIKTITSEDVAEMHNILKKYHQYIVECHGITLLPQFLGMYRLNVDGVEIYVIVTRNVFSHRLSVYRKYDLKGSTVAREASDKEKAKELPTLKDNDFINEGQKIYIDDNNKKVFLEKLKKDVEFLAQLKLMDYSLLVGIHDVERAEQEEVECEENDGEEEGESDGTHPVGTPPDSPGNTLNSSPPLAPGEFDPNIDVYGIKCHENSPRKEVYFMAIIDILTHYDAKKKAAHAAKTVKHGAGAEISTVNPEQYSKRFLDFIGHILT
#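 Quantitative HTS of the MLSMR library against PI5P4Kalpha with substrate. ATP added last at 5 microM final; room temperature, 60 minutes. Remaining ATP depleted, ADP converted and read as luminescence.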
# WRN helicase inh-1: WRN helicase (human) inhibition | Q14191 | WRN helicase unwinding, fluorescent forked duplex, kinetic | Potency, µM (titrated, usually from 114 µM), actives largely listed as inhibitors | 360,000 compounds, 0.46% hits | AID 651768; also: nearly all actives have a fitted effect of over 55% in size
#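 WRN at 20 nM final preincubated with compound 15 min at room temperature; reaction started with 100 nM fluorophore/quencher forked duplex oligonucleotide and 2 mM ATP final. Unwinding followed kinetically by red fluorescence (ex 525, em 598 nm).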
# VDR inhibitor: blocks the human vitamin D receptor; P11473; VDR-SRC2-3 peptide fluorescence polarization, 2 h; Potency, µM, actives largely listed as inhibitors; 400,000 compounds, 0.93% hits; AID 504847
#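 The screen uses fluorescence polarization to detect compounds that interfere with recruitment of the SRC2-3 coactivator peptide to VDR; plates are read after 2 h at room temperature.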
# FEN1 inh-1: inhibitors of human flap endonuclease 1; 390,000 compounds, 0.35% hits; P39748; AID 588795; Potency, µM (series often up to 114 µM), most hits filed as inhibitors; Recombinant FEN1 flap cleavage, fluorescence, 15 min; also: nearly all actives have a fitted effect of over 65% in size
# Target sequence (P39748 whole entry, looked up): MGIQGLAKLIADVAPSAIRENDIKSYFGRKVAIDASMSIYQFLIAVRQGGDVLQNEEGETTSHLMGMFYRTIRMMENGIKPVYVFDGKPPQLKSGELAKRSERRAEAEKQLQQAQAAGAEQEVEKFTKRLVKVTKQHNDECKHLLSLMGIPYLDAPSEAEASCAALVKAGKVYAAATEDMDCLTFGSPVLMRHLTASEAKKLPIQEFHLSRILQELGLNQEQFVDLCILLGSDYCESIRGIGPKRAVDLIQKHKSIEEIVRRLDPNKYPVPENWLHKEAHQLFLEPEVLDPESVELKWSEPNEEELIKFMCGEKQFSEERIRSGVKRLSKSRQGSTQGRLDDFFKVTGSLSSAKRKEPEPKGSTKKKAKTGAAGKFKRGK
#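 Read-out was taken twice, immediately and after 15 min, following addition of 50 nM substrate to 10 nM FEN1 that had sat with test compound for 15 min at room temperature. Curves came from a four-parameter Hill model.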
# TCR act: T cell receptor activation; primary human leukocytes, anti-CD3, IL-2 HTRF, 48 h; Potency, µM (top dose mostly 9.22 µM), actives largely listed as activators; 330,000 tested, under 10 active
#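 Primary human leukocytes incubated 48 hr with anti-CD3 beads plus compound, without co-stimulation. Secreted IL-2 measured by HTRF (europium cryptate/d2 anti-IL-2 pair, 320 nm excitation, 665 nm emission).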
# PLK1 PBD block: PLK1 (human) polo-box domain binding inhibition; P53350; Plk1 PBD binding of FITC phosphopeptide, fluorescence polarization; Potency, µM, most hits filed as inhibitors; 360,000 compounds, 2.8% hits; also: series mostly up to about 57 µM; nearly all actives have a fitted effect of over 65% in size
# VDR inh confirm: inhibits human vitamin D receptor, primary hit validation; VDR-coactivator inhibition assay, qHTS confirmation; 840 compounds, 89% hits; AID 602199; shares compounds with VDR inhibitor; Potency, µM, actives largely listed as inhibitors
# VDR FP: VDR (human) coactivator binding inhibition, fluorescein polarization; VDR-coactivator binding, fluorescein fluorescence polarization; Potency, µM (doses to about 57.1 µM), actives largely listed as inhibitors; AID 602200; shares compounds with VDR inhibitor; 840 compounds, 48% hits
# VDR bla reporter: confirmation of human vitamin D receptor inhibitors in reporter cells. VDR beta-lactamase reporter cells, FRET ratio; cells co-treated with VDR agonist LG190178. 840 compounds, 23% hits. AID 602202. Potency, µM (top dose mostly 46.1 µM), usual class: inhibitors. shares compounds with VDR inhibitor
# VDR viability: cytotoxic in counter-screen for VDR inhibitors; AID 602204; shares compounds with VDR inhibitor; 840 compounds, 18% hits; Potency, µM (highest dose often 48.3 µM), actives largely listed as cytotoxic; cytotoxicity counter-screen, cell viability, qHTS; also: nearly all actives have a fitted effect of over 75% in size
# FEN1 inh-2: confirmation of human FEN1 inhibitors. shares compounds with FEN1 inh-1. FEN1 flap cleavage, TAMRA/BHQ2 fluorogenic DNA substrate. Potency, µM, actives largely listed as inhibitors. 880 compounds, 79% hits; also: nearly all actives have a fitted effect of over 60% in size
# WRN helicase inh-2: WRN helicase inhibition, cherry-pick retest | 610 compounds, 63% hits | Potency, µM (series often up to 57.1 µM), most hits filed as inhibitors | WRN helicase DNA unwinding, fluorescence kinetic | shares compounds with WRN helicase inh-1; also: nearly all actives have a fitted effect of over 65% in size
# TO DNA binding: binds DNA, flagged in WRN inhibitor counterscreen. thiazole orange DNA binding displacement, fluorescence. Potency, µM (top dose mostly 57.1 µM), actives largely listed as inhibitors. 610 compounds, 10% hits. shares compounds with WRN helicase inh-1;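 also: drop in dye fluorescence marks compound binding to DNA; nearly all actives have a fitted effect of over 60% in size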
# BLM counter: counter-screen for WRN helicase inhibitors: human BLM helicase inhibition. shares compounds with WRN helicase inh-1. Recombinant BLM helicase DNA unwinding, red fluorescence. Potency, µM (series often up to 57.1 µM), actives largely listed as inhibitors. 610 compounds, 60% hits; also: nearly all actives have a fitted effect of over 60% in size
# ADP-Glo counter: counter-screen for PI5P4K inhibitors: ADP-Glo detection interference, no enzyme. shares compounds with PI5P4Ka inh. ADP-Glo detection counter-screen, luciferase luminescence, no enzyme. Potency, µM (doses to about 76.9 µM), most hits filed as inhibitors. 1,100 tested, under 10 active. AID 743285
# TbPYK inh: Trypanosoma brucei pyruvate kinase inhibition, cherry-pick confirmation; shares compounds with PLK1 PBD block; recombinant TbPYK, Kinase-Glo ATP luminescence; Potency, µM (titrated, usually from 76.9 µM), most hits filed as inhibitors; 890 compounds, 67% hits; AID 720569; also: nearly all actives have a fitted effect of over 70% in size
# TbPYK orthogonal: TbPYK inhibition, orthogonal confirmation. shares compounds with PLK1 PBD block. recombinant TbPYK, ADP-Glo luminescence, 60 min. Potency, µM (top dose mostly 76.9 µM), hits mostly inhibitors. 890 compounds, 62% hits. AID 720584; also: nearly all actives have a fitted effect of over 75% in size
# Hits are given with their value; n = inactive; u = inconclusive; x = not tested or not shown; [ ] = another dose, or the depositor's remark. Unless noted, calls follow the shape of the dose curve; as a rule, active = well fitted curve in the direction sought with a large enough effect; inconclusive = small, poorly fitted or top-dose-only effect, or another doubt; inactive = no such curve, though single readings can be large; an effect the other way counts as inactive or inconclusive.
SMILES,PI5P4Ka inh,WRN helicase inh-1,VDR inhibitor,FEN1 inh-1,TCR act,PLK1 PBD block,FEN1 inh-2,others
CCc1sc(C(C2C(=O)CC(C)(C)CC2=O)C2C(=O)CC(C)(C)CC2=O)cc1[N+](=O)[O-],u,32µM,13µM,n,n,1.7µM,x,VDR inh confirm=3.4;VDR FP=u;VDR bla reporter=u;VDR viability=n;WRN helicase inh-2=22µM;TO DNA binding=19µM;BLM counter=22µM;TbPYK inh=16µM;TbPYK orthogonal=32µM
Fc1cccc(/C=N/Nc2nccnc2Cl)c1,u,n,n,n,n,n,x,TbPYK inh=u;TbPYK orthogonal=n
NCCc1cnc(-c2cccc(C(F)(F)F)c2)[nH]1,x,x,n,x,x,x,x,
O=C1ON=C(c2ccccc2)/C1=C/c1ccc(-c2ccccc2[N+](=O)[O-])o1,-78,u,35µM,n,n,0.95µM,x,VDR inh confirm=7.5;VDR FP=u;VDR bla reporter=16µM;VDR viability=23µM;TbPYK inh=32µM;TbPYK orthogonal=u
O=C(O)c1cccc2cccc(-c3c4ccc(=O)c(O)c-4oc4c(O)c(O)ccc34)c12,-94.9,3.55µM,u,3.16µM,n,4.74µM,3.38,WRN helicase inh-2=1.52µM;TO DNA binding=4.29µM;BLM counter=0.383µM
CCOC(=O)c1c(N)sc(N)c1C(=O)OCC,n,u,8.9µM,n,n,3.4µM,x,VDR inh confirm=4.7;VDR FP=8.9µM;VDR bla reporter=n;VDR viability=n;TbPYK inh=32µM;TbPYK orthogonal=14µM
O=C(COC(=O)c1ccc([N+](=O)[O-])o1)NCCCc1ccccc1,n,n,n,u,n,n,19,
Cc1ccc2sc(NNC(=O)C3COc4ccccc4O3)nc2c1C (stereo unspecified),n,n,n,n,n,n,x,TbPYK inh=u;TbPYK orthogonal=u
O=C(NC1CC(=O)N(c2ccc(Cl)cc2)C1)c1cccs1 (stereo unspecified),x,x,n,n,x,x,x,
COc1cccc2c1C(=N)c1c(O)c3c(c(O)c1C2=O)CC(O)(C(C)=O)CC3OC1CC(N)C(O)C(C)O1 (stereo unspecified),n,u,u,11µM,n,n,24,
Nc1ccc(Br)c2cccnc12,n,n,n,u,n,8.4µM,67,
CCN1CCN(C(=O)Cn2nc(-c3ccc(Cl)cc3)ccc2=O)CC1,u,n,n,n,n,n,x,ADP-Glo counter=n
CCc1c(C)sc(NC(=O)c2ccoc2C)c1C(N)=O,-66,u,35µM,n,x,2.7µM,x,VDR inh confirm=6.7;VDR FP=u;VDR bla reporter=n;VDR viability=n;ADP-Glo counter=n;TbPYK inh=14µM;TbPYK orthogonal=16µM
O=c1ccc2c(-c3ccccc3)c3ccc(O)cc3oc-2c1,u,16µM,u,45µM,n,u,34,
O=C(/C=C1\C(=O)Nc2ccccc21)/C=C1\C(=O)Nc2ccccc21,-83,n,56µM,n,n,8.4µM,x,VDR inh confirm=12;VDR FP=u;VDR bla reporter=u;VDR viability=u;TbPYK inh=18µM;TbPYK orthogonal=18µM
O=c1c(Cc2ccccc2)c(O)c2cccc3c4c(n1c23)CCCC4,n,n,n,n,n,n,x,
COc1ccc(N2CC(NC(=O)/C=C\c3ccc(OC)c(OC)c3)CC2=O)cc1 (stereo unspecified),x,x,n,n,x,x,x,
O=C(Nc1ccc(Cl)cc1)Nc1cc(S(=O)(=O)N2CCOCC2)ccc1N1CCCC1,n,n,n,n,n,n,x,
O=C(c1ccc2ncsc2c1)N1CCCCC1,n,n,n,n,n,n,x,TbPYK inh=u;TbPYK orthogonal=u
Clc1ccc(Cn2ncc3c(NCc4ccccc4)ncnc32)cc1,n,n,n,n,n,n,x,
CCCCCCCCCCN(CCCCCCCCCC)c1ccc(/C=C/c2ccnc3ccccc23)cc1,x,x,x,n,x,x,x,
CC1=C(C)CS(=O)N(S(=O)(=O)c2ccc(Cl)cc2)C1 (stereo unspecified),n,13µM,2.8µM,n,n,1.3µM,x,VDR inh confirm=1.2;VDR FP=u;VDR bla reporter=n;VDR viability=16µM;WRN helicase inh-2=n;TO DNA binding=n;BLM counter=u;TbPYK inh=16µM;TbPYK orthogonal=28µM
CC(=O)Nc1c(C)nn(-c2ccccc2)c1N1CCC(C(=O)Nc2ccccc2C(F)(F)F)CC1,x,x,n,n,x,x,x,
Nc1ccc2c(c1Cl)C(=O)c1ccc(N)c(Cl)c1C2=O,n,n[11.6 µM],n,u,n,u,u,
O=C(Cn1nc2c(cc1=O)CCCC2)NCc1ccccc1,x,x,n,n,x,x,x,
SMILES,PI5P4Ka inh,WRN helicase inh-1,VDR inhibitor,FEN1 inh-1,TCR act,PLK1 PBD block,FEN1 inh-2,others
COc1cccc2c1C(=O)c1c(O)c3c(c(O)c1C2=O)CC(O)(C(C)=O)CC3OC1CC(O)C(O)C(C)O1 (stereo unspecified),n,2.99µM,n,28.2µM,n,9.47µM,84.9,WRN helicase inh-2=21.5µM;TO DNA binding=n;BLM counter=21.5µM
Cc1ccc(S(=O)(=O)NN2C(=O)/C(=C/c3ccc(F)cc3)SC2=S)cc1,u,u,n,n,n,u,x,
CN(C)c1ccc2nc3c(=O)[nH]c(=O)nc-3n(CC(O)C(O)C(O)CO)c2c1 (stereo unspecified),n,2.99µM,n,44.7µM,n,n,33.8,WRN helicase inh-2=21.5µM;TO DNA binding=n;BLM counter=21.5µM
COc1cccc(N2CCN(C(=O)c3ccc(CS(=O)c4ccccc4C)o3)CC2)c1 (stereo unspecified),n,n,n,n,n,u,x,ADP-Glo counter=n
CCc1ccc(NC(=O)Cn2c(=O)n(-c3cc(OC)c(OC)c(OC)c3)c(=O)c3ccccc32)cc1,x,x,n,n,x,x,x,
O=C(CSc1nc2c([nH]c3ccccc32)c(=O)n1-c1cccc(C(F)(F)F)c1)N1CCCC1,x,x,n,n,x,x,x,
